# Screens (PubChem)
# Rows were chosen to be rich in hits. Some 1.6% of all compounds tested hit in one or more screens of this group.
# HTR5A inv ctr – counter-screen for OPRM1-OPRD1 inverse agonists: human HTR5A inverse agonism; P47898; HTR5A cell line, luminescence; inhibition, % at 9.3 µM; 340,000 tested, 0.083% active; in the data active = inhibition mostly above about 23%, no sharp cut-off; inactive = mostly below about 18%;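 note: 0% = cells with DMSO and 100% = no-cell wells with DMSO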
# m5-HT2A agonist – activates the mouse 5-HT2A serotonin receptor; activation, % at 7.6 µM; CHO-K1 mHTR2A beta-arrestin complementation, luminescence; percent of 30 µM serotonin response; P35363; 360,000 tested, 0.66% active; AID 624169;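 active = activation above a run cutoff, the mean activation of all tested compounds plus 3 SD, cut at about 14% in these data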;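 note: 0% = plate median of compound wells and 100% = 30 µM serotonin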
# Target sequence (P35363 whole entry, looked up): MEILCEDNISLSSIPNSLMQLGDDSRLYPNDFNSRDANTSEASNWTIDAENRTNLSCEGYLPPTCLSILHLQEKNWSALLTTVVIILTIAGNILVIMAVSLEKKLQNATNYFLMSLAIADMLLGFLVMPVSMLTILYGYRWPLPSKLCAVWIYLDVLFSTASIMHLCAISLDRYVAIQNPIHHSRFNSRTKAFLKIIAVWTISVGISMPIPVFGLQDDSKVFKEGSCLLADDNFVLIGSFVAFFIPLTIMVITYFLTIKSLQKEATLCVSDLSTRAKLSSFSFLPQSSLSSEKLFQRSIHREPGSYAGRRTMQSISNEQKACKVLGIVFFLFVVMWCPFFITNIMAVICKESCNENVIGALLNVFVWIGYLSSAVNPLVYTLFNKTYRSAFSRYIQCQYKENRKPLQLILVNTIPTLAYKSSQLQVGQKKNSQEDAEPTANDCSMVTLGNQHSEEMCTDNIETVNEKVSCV
# HTR5A ag – counter-screen for OPRM1-OPRD1 agonists: human HTR5A agonism; 340,000 tested, 0.61% active; HTR5A agonist assay, luminescence, cell-based; activation, % at 9.3 µM; in the data active = activation mostly above about 9.5%, no sharp cut-off; inactive = mostly below about 7.6%;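 note: 0% = cells with vehicle only and 100% = reference agonist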
# MOR-DOR ag – agonists of human mu-delta opioid receptor heterodimerization. P35372+P41143. cells, OPRM1-OPRD1 heterodimerization, luminescence. activation, % at 9.3 µM. 340,000 tested, 0.3% active. AID 504326;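 note: 0% = vehicle-treated cells and 100% = reference agonist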
# MOR-DOR inv ag – inverse agonists of human mu-delta opioid receptor heterodimerization; P35372+P41143; cell-based MOR-DOR heterodimer luminescence, inverse agonism; inhibition, % at 9.3 µM; 340,000 tested, 0.21% active; AID 504357; in the data active = inhibition above about 22%, passing the limit was not always enough;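 note: 0% = cells with DMSO and 100% = wells without cells with DMSO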
# MOR-DOR ag conf – OPRM1-OPRD1 heterodimer agonism, confirmation; shares compounds with MOR-DOR ag; cells, MOR-DOR heterodimerization, luminescence complementation; activation, % at 9.3 µM; 830 tested, 45% active; AID 504904;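 note: 0% = vehicle-treated cells and 100% = reference agonist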
# HTR5A ag counter – activates human HTR5A in OPRM1-OPRD1 agonist counter-screen | 830 tested, 8% active | shares compounds with MOR-DOR ag | HTR5A agonist counterscreen, cell luminescence | activation, % at 9.3 µM; in the data active = activation above about 17%;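 note: 0% = vehicle-treated cells and 100% = reference agonist response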
# * marks the source's active call; other numbers are inactive results; i = inactive; nt = not tested or not shown. Cut-off read from the data, not from the text of the source, unless noted: active = activation above about 18%; inactive = the rest.
SMILES,HTR5A inv ctr,m5-HT2A agonist,HTR5A ag,MOR-DOR ag,MOR-DOR inv ag,others
CCC1([N+](=O)[O-])COP(N)(=O)OC1 (configuration not stated),1.2,-2.7,-0.3,-1.2,6.1,
Cn1ncnc2c(=O)n(C)c(=O)nc1-2,-3.2,13.4,20.0*,31.1*,-143.2,
COc1ccc(C(CNC(=O)c2ccc3c(c2)CCC3)N(C)C)cc1 (configuration not stated),-6.9,-5.3,2.4,399.7*,i,MOR-DOR ag conf=512.3*;HTR5A ag counter=-2.0
CCCCn1c(NC(=O)c2ccc(Br)o2)c(C(=O)OCC)c2nc3ccccc3nc21,11.7,-6.3,-4.7,-11.1,55.4*,
CCCCn1c(N)c(C(=O)NCCN2CCOCC2)c2nc3ccccc3nc21,-1.1,1.9,0.4,-3.5,14.7,
O=[N+]([O-])c1ccc(N2CCNCC2)cc1N1CCCCC1,-2.1,7.8,0.9,-2.9,14.9,
CCOC(=O)C1(c2ccccc2)CCN(CCC(=O)Nc2ccccc2OC)CC1,-24.3,-7.7,6.5,91.8*,-438.9,MOR-DOR ag conf=15.5;HTR5A ag counter=3.9
CC1OC(OC2C(O)CC(OC3C(O)CC(OC4CCC5(C)C(CCC6C5CCC5(C)C(C7=CC(=O)OC7)C(O)CC65O)C4)OC3C)OC2C)CC(O)C1O (configuration not stated),-76.0,1.3,19.4*,62.2*,-320.0,
COc1nc2ccccc2nc1N1CC1,nt,-4.2,nt,nt,nt,
CCOC(=O)C1(c2ccccc2)CCN(Cc2cccc(C(=O)O)c2)CC1,-8.3,1.7,-2.5,7.2,-41.1,
O=C1N(c2ccc(Cl)cc2)C(c2cccnc2)N2CCCN12 (configuration not stated),-3.6,-2.7,3.6,-1.4,7.1,
Cc1cc(C=C2C(=O)NC(=S)NC2=O)c(C)n1-c1ccc2c(c1)OCO2,-22.4,16.0*,1.4,-0.2,1.3,
O=C(c1cn(Cc2ccccc2)c2ccccc12)C1CC1,-28.3,-9.5,11.0*,1.2,-5.8,
CC(C)C12CN3CCN(CC(C3)/C1=N\O)C2,-12.2,-0.6,12.2*,-2.5,12.5,
O=[N+]([O-])c1cccnc1N1CCCNCC1,-7.5,32.4*,2.0,-2.1,11.0,
CC(=O)O[C@H]1CC[C@@]2(C)C(=CC(=O)C3C2CC[C@@]2(C)C3C[C@H](OC(C)=O)[C@@H]2OC(C)=O)C1 (some centres not stated),-35.2,5.5,9.0*,-1.4,7.1,
O=c1c2ccccc2nc(/C=C/c2ccc(O)cc2)n1-c1ccccc1O,7.3,-2.5,-2.5,-3.1,17.2,
O=c1[nH]c(O)c(C=Nc2ccc(F)c(Cl)c2)c(=O)[nH]1,-9.5,-1.4,2.7,2.1,-9.8,
COC1CCC(OC2CC(C3(C)CCC4(CC(O)C(C)C(C(C)/C=C(\C)C(=O)C(C)CC(C)C(=O)O)O4)O3)OC3(OC(C4OC(O)(CO)C(C)CC4C)CC3C)C2C)OC1C (configuration not stated),-30.1,-3.9,7.9,19.1*,-83.7,
COC12CCC3(CC1C(C)(O)C(C)(C)C)[C@H]1Cc4ccc(OC5OC(C(=O)O)[C@@H](O)C(O)[C@H]5O)c5c4[C@@]3(CCN1CC1CC1)C2O5 (some centres not stated),-13.7,-2.9,5.9,18.2*,-73.1,MOR-DOR ag conf=84.3*;HTR5A ag counter=2.5
CC(C)CC12CN3CCN(CC(C3)/C1=N/O)C2,10.0,2.1,-3.6,-2.4,12.2,
COC12CCC3(CC1C(C)(O)C(C)(C)C)[C@H]1Cc4ccc(O)c5c4[C@@]3(CCN1CC1CC1)C2O5 (some centres not stated),-10.1,6.0,4.4,nt,nt,HTR5A ag counter=52.9*
O=c1c2ccccc2nc(/C=C/c2ccccc2)n1-c1ccccc1O,2.0,-2.1,-0.6,58.0*,-261.8,
CNC(=S)N1CCn2cccc2C1c1cccnc1 (configuration not stated),-26.9,5.6,10.4*,-2.9,13.6,
CC[C@H](C)C1OC(=O)[C@@H](C)[C@@H](CC)NC(=O)[C@H](C)N(C)C(=O)C(C)(C)C(=O)C(C)NC(=O)[C@H](Cc2ccc(OC)cc2)N(C)C(=O)[C@H](C(C)C)N(C)C(=O)CNC(=O)[C@H](CC(C)C)N(C)C(=O)CNC1=O (some centres not stated),nt,20.9*,nt,nt,nt,
SMILES,HTR5A inv ctr,m5-HT2A agonist,HTR5A ag,MOR-DOR ag,MOR-DOR inv ag,others
O=C(CN1C2CCC1CC(O)(c1cccnc1)C2)Nc1ccc2c(c1)OCO2 (configuration not stated),-3.5,1.5,-2.5,-0.2,1.4,
CCOC(=O)C1(c2ccccc2)CCN(CCC(=O)Nc2ccc(F)cc2)CC1,-12.7,-15.9,0.6,131.4*,-492.2,MOR-DOR ag conf=153.0*;HTR5A ag counter=0.3
CCOC(=O)C1(c2ccccc2)CCN(CC(=O)Nc2cccc3ccccc23)CC1,-16.9,-5.6,1.1,24.3*,-164.7,MOR-DOR ag conf=10.5;HTR5A ag counter=0.8
COc1ccc(C(=O)C(Cc2ccccc2)N(C)C)cc1 (configuration not stated),8.7,-3.8,3.3,-2.9,15.6,
COc1ccc2c(c1)NP(=S)(Oc1ccccc1)N2 (configuration not stated),-33.3,0.8,9.4*,0.9,-4.0,
COc1ccc(-n2nc(C(=O)NCC(=O)N3CCC4(CC3)OCCO4)c3ccccc3c2=O)c(OC)c1,-12.9,2.0,4.3,1.1,-8.9,
Cc1ccc(C(=O)N2CC2C)cc1 (configuration not stated),-29.7,-1.9,7.6,1.2,-6.0,
C=CCCC[C@@H]1OC(=O)CNC(=O)C([C@@H](C)CC)NC(=O)[C@@H]2CCCN2C(=O)C([C@@H](C)CC)OC(=O)[C@H](Cc2ccccc2)N(C)C(=O)[C@H](C(C)C)NC(=O)C1(C)C (some centres not stated),nt,0.1,nt,nt,nt,
N#CC1c2ccccc2-n2nncc2CN1Cc1cc(Cl)cc(Cl)c1 (configuration not stated),28.0,-7.6,-8.1,-2.0,9.2,
CCOC(=O)CNC(=O)N1Cc2ccc(Br)cc2-n2nncc2C1,nt,-1.9,nt,nt,nt,
CCCCNC(=S)N1CCn2cccc2C1c1cccnc1 (configuration not stated),5.8,2.5,-2.3,-2.1,9.9,
CN1C(=O)C(O)N=C(c2ccccc2)c2ccccc21 (configuration not stated),-11.6,7.2,3.2,-1.5,7.8,
CC(C)(O)C1C2OC(=O)C1C1(O)CC3OC34C(=O)OC2C14C (configuration not stated),12.0,-1.2,-3.4,2.8,-15.2,
CCOC(=O)C1(c2ccccc2)CCN(CC(=O)c2ccc(NC(C)=O)cc2)CC1,6.3,-3.4,-1.6,-1.7,8.4,
Brc1ccccc1CNCCc1ccc2c(c1)OCO2,9.2,12.8,-2.4,0.9,-4.4,
